This note sets out measurements from PubChem BioAssay AID977607 (Broad Institute, 2014).

The whole screen tested about 1,500 compounds, of which about 460 (31%) were called active. Not shown: some 1% with an inconclusive outcome.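 How the source made its calls: active means curve reaches 40% activation over neutral controls at an AC40 no higher than the top valid tested concentration; inconclusive means no clear call, values can overlap the other calls; inactive means signal moving opposite to the expected increase, and the rest.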 These entries were drawn from the full list. Entries with a potency or affinity are not part of this list.

The test is described as follows: GLuc-reported insulin release enhancers, glucose-stimulated beta cells – cell-based, INS-1E, Gaussia luciferase, luminescence, cherry-pick, set 2, dose response (AID 977607).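 Further: 0% = median of the plate neutral control wells.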 The following applies: INS-1E GLuc insulin secretion reporter, 2-3 h, hits give high values; at 35 µM, 100% = signal doubled over neutral wells unless noted.
Turning to `COc1ccc(-c2nc3cccc(C)n3c2NCc2ccco2)cc1OC`, the max activation is -14.6% [at 1.2 µM, 100% = signal doubled over neutral wells] (inactive).
`CN(C)c1ccc(CC(=O)N2CCCCC2c2cc(C(=O)Nc3ccccc3Cl)no2)cc1` (centres undefined): the max activation was -48.9% (inactive).
With `CCCc1c(C)c2ccc(OCC(C)=O)cc2oc1=O` the figure was -16.6% [at 0.005 µM, 100% = signal doubled over neutral wells] (inactive).
For `CCOC(=O)N1CCN(S(=O)(=O)c2ccc3c4c(cccc24)C(=O)N3)CC1`, the max activation is 37.4% [at 0.42 µM, 100% = signal doubled over neutral wells] (inactive).
For `C[C@H]1CN([C@@H](C)CO)C(=O)c2cc(C#CCc3ccccc3)cnc2O[C@@H]1CN(C)C(=O)C1CC1`, the max activation is -42.9% (inactive).
`C[C@H](CO)N1C[C@H](C)[C@@H](CN(C)C(=O)Cc2ccccn2)Oc2cc(C#C[C@@H](C)O)ccc2S1(=O)=O`: the max activation was -20.3% [at 0.135 µM, 100% = signal doubled over neutral wells] (inactive).
With `C[C@@H]1CN([C@@H](C)CO)C(=O)CCCn2nncc2CO[C@H]1CN(C)Cc1ccccc1` the figure was -19.1% [at 0.015 µM, 100% = signal doubled over neutral wells] (inactive); with `C[C@@H]1CN([C@H](C)CO)C(=O)Cc2cc(NC(=O)CCCN(C)C)ccc2O[C@H]1CN(C)Cc1ccc(-c2ccccc2)cc1`, 19.8% (inactive).
With `O=C(Cn1cnc2c(OCc3ccccc3)ncnc21)NCc1ccccn1` the figure was 17.4% [at 0.135 µM, 100% = signal doubled over neutral wells] (inactive); with `Cc1c(C)n(CCCN(C)C)c2ncnc(Nc3ccccc3)c12`, -20.1% [at 11 µM, 100% = signal doubled over neutral wells] (inactive); with `Cc1ccc(F)cc1NC(=O)c1sc2ncn(CC(=O)N3CCN(c4ccccn4)CC3)c(=O)c2c1C`, -38% (inactive).
With `S=c1[nH]nc(-c2ccccc2)n1/N=C/c1c[nH]c2ccccc12` the figure was 30.5% [at 0.005 µM, 100% = signal doubled over neutral wells] (inactive); with `COc1ccc(/C=N/n2c(-c3n[nH]c4c3CCC4)n[nH]c2=S)cc1OC`, -27.2% [at 0.0016 µM, 100% = signal doubled over neutral wells] (inactive).
Regarding `Cc1ccc(/C=N/n2c(-c3cccnc3)n[nH]c2=S)s1`, the max activation was -11.8% [at 1.2 µM, 100% = signal doubled over neutral wells] (inactive).
Regarding `C=CCN=c1sc(C(=O)OC)cc(=O)n1CC=C`, the max activation is 27.6% [at 11 µM, 100% = signal doubled over neutral wells] (inactive).
With `Cc1ccc(F)cc1-c1nc(NC(C)C)nc2cc(-c3ccccc3)sc12` the figure was -27.5% [at 11 µM, 100% = signal doubled over neutral wells] (inactive); with `COc1ccc(CCNC(=O)CN2c3cccc4cccc(c34)S2(=O)=O)cc1OC`, 39.7% (inactive).
Regarding `O=C(Nc1cccnc1)/C(N=Nc1cccnc1)=C(\O)c1ccccc1`, the max activation was -11.7% [at 0.42 µM, 100% = signal doubled over neutral wells] (inactive).
Consider `O=C(NCc1ccccc1)C(c1ccncc1)n1c(=O)c(-c2ccccc2)nc2ccccc21` (centres undefined), for which the max activation was -12.6% [at 1.2 µM, 100% = signal doubled over neutral wells] (inactive).
With `O=C(OC1CCOC1=O)c1cc(-c2ccc(Cl)cc2)nc2ccccc12` (centres undefined), the max activation is 34.2% [at 3.8 µM, 100% = signal doubled over neutral wells] (inactive).
Take `COc1cc(C)c(C)cc1S(=O)(=O)N1CCCCC1c1cccnc1` (centres undefined): the max activation is 13% [at 1.2 µM, 100% = signal doubled over neutral wells] (inactive).
With `CCc1nc2ccc(C(=O)NCCCN(C)C)cn2c1N(C)Cc1ccc(OC)cc1` the figure was -28.3% [at 0.046 µM, 100% = signal doubled over neutral wells] (inactive); with `COC(=O)C1=C(C)NC(=S)NC1c1cccc(OC)c1` (centres undefined), -19.4% [at 0.046 µM, 100% = signal doubled over neutral wells] (inactive).
As to `CC1CN(S(=O)(=O)c2cc(C(=O)NC(C)c3cccnc3)ccc2Cl)CC(C)O1` (centres undefined), the max activation was -33% (inactive).
With `O=C1c2[nH]nc(-c3ccccc3)c2C(c2ccccc2)N1c1ccccc1` (centres undefined) the figure was -31.9% (inactive); with `COc1ccccc1CNC(=O)CCNS(=O)(=O)c1ccc2[nH]c(=O)oc2c1`, -23% [at 0.015 µM, 100% = signal doubled over neutral wells] (inactive); with `COC(=O)c1cc(S(=O)(=O)NCC2CCN(Cc3cc(C)ccc3C)CC2)c[nH]1`, -22.8% [at 11 µM, 100% = signal doubled over neutral wells] (inactive).
For `O=C(c1ccco1)N1CCN(C2CN(Cc3ccccc3)S(=O)(=O)C2)CC1` (centres undefined), the max activation was 13.2% [at 0.135 µM, 100% = signal doubled over neutral wells] (inactive).
Turning to `Cn1cc(Br)c(C(=O)NNC(=O)c2ccccc2)n1`, the max activation was -8.88% [at 0.015 µM, 100% = signal doubled over neutral wells] (inactive).
`Cc1[nH]n(-c2ccc(Br)cc2)c(=O)c1/C=N/NC(=O)c1ccccc1`: the max activation is -37.8% (inactive).
In the case of `O=C(Nc1cccnc1Cl)C1=NN(c2ccccc2)C(=O)CC1`, the max activation is -19.3% [at 0.42 µM, 100% = signal doubled over neutral wells] (inactive).
Turning to `Cn1c(=O)[nH]c(=O)c2c1nc(N1CCCCC1)n2C/C=N/Nc1ccc(C(=O)O)cc1`, the max activation was 40.2% [at 0.0016 µM, 100% = signal doubled over neutral wells] (inactive).
With `C/C=C/Cn1c(N2CCCCCC2)nc2c1c(=O)[nH]c(=O)n2C` the figure was 53.5% (inactive); with `C[C@@H]1CC2=C(C(=O)OC(C)(C)O2)[C@H](c2ccc(Cl)cc2)O1`, -23% [at 0.42 µM, 100% = signal doubled over neutral wells] (inactive).
